Test results: paper PMC5540273 (PLoS ONE, 2017)

Legend:
Settings in all cases: concentration: 1 μM, replicates: in singlicate; n = 1
PCTK2 = tested on: T1, PCTK2
T1 construct: gene CDK17

PCTK3 = tested on: T2, PCTK3
T2 construct: gene CDK18

PDGFRA = tested on: PDGFRA
PDGFRB = tested on: PDGFRB
PDPK1 = tested on: PDPK1
PFTAIRE2 = tested on: PFTAIRE2
PFTK1 = tested on: T3, PFTK1
T3 construct: gene CDK14

PHKG1 = tested on: PHKG1
PHKG2 = tested on: PHKG2
PIK3C2B = tested on: PIK3C2B
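Further: KINOMEscan kinase panel screen.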

SMILES | %Inh (PCTK2) [%] | %Inh (PCTK3) [%] | %Inh (PDGFRA) [%] | %Inh (PDGFRB) [%] | %Inh (PDPK1) [%] | %Inh (PFTAIRE2) [%] | %Inh (PFTK1) [%] | %Inh (PHKG1) [%] | %Inh (PHKG2) [%] | %Inh (PIK3C2B) [%]
c1ccc(-c2n[nH]cc2Nc2ccnc3ccccc23)nc1 [GW694077] | 0 | 9 | 20 | 65 | 0 | 16 | 18 | 0 | 30 | 29
O=c1[nH]cc(-c2ccc(N3CCOCC3)cc2)c2sc(-c3cn[nH]c3)cc12 [GSK2276055] | 28 | 15 | 32 | 63 | 0 | 34 | 42 | 0 | 6 | 9
CN(c1ccc(NC(=O)Nc2cc(C(F)(F)F)ccc2F)cc1)c1ccnc(Nc2ccc(S(N)(=O)=O)cc2)n1 [GW809893] | 97.9 | 95.5 | 96.1 | 99.9 | 35 | 96.5 | 97 | 14 | 0 | 29
CC(=O)N1CCN(c2ccc(Nc3nccc(-c4sc(C(C)C)nc4-c4cccc(NS(=O)(=O)c5cccc(Cl)c5)c4)n3)cn2)CC1 [GSK1660437] | 99.9 | 100 | 73 | 99 | 0 | 49 | 57 | 0 | 0 | 0
COc1cccc(NC(=O)NC2CCN(c3ccnc(Nc4cc(OC)c(OC)c(OC)c4)n3)C2)c1 (stereo not shown) [GSK1379763] | 25 | 21 | 28 | 83 | 0 | 9 | 5 | 0 | 0 | 0
Cn1cc(-c2ccc3c(c2)CCN3C(=O)Cc2cccc(Cl)c2)c2c(N)ncnc21 [GSK2606590] | 0 | 7 | 84 | 100 | 40 | 18 | 32 | 17 | 0 | 89
Cl.Cl.NCC(NC(=O)c1cc(-c2ccccc2)c(-c2ccnc3[nH]ccc23)s1)c1ccccc1 (stereo not shown) [GSK1321561] | 0 | 0 | 0 | 45 | 20 | 6 | 17 | 0 | 0 | 0
COC(=O)Nc1nc2cc(Oc3ccc(NC(=O)Nc4cc(C(F)(F)F)ccc4F)cn3)ccc2[nH]1.Cl.Cl [GW681170] | 16 | 16 | 94.7 | 99.8 | 0 | 68 | 21 | 0 | 0 | 0
Nc1n[nH]c2cnc(-c3ccccc3)cc12 [SB-642124] | 0 | 10 | 0 | 21 | 0 | 3 | 19 | 0 | 0 | 0
O=C(Nc1cccc(-c2nn3ccccc3c2-c2ccnc(Nc3cccc(C(F)(F)F)c3)n2)c1)c1c(F)cccc1F [GSK292658] | 0 | 0 | 10 | 97.3 | 0 | 15 | 8 | 0 | 0 | 0
Nc1ncc(-c2cccnc2)c2scc(-c3ccc4c(c3)CCN4C(=O)Cc3ccccc3)c12 [GSK683281] | 8 | 18 | 53 | 94.3 | 21 | 33 | 20 | 18 | 0 | 0
CN(C)S(=O)(=O)c1cc(-c2ccc3nccc(-c4cccc(S(N)(=O)=O)c4)c3c2)cnc1N [GSK1669921] | 0 | 0 | 0 | 16 | 9 | 31 | 17 | 0 | 8 | 95.5
COc1ccc(CNC(=O)NC2CCN(c3ccnc(Nc4ccc(F)cc4)n3)CC2)cc1 [GSK1379788] | 0 | 0 | 0 | 35 | 0 | 0 | 13 | 0 | 0 | 0
Cc1cccc(Nc2nc(N[C@H]3CCNC3)ncc2C(N)=O)c1.Cl [GSK2197149] | 7 | 34 | 58 | 89 | 7 | 7 | 15 | 66 | 68 | 0
CSc1cccc2c(-c3ccncn3)c(-c3ccc(F)cc3)nn12 [GW514786] | 0 | 14 | 0 | 7 | 0 | 20 | 28 | 12 | 0 | 0
CN(C)Cc1ccc(-c2ccc3c(Nc4ccc(Oc5ccccn5)cc4)ccnc3c2)o1 [GW567148] | 0 | 0 | 82 | 98.7 | 0 | 0 | 0 | 2 | 0 | 0

SMILES | %Inh (PCTK2) [%] | %Inh (PCTK3) [%] | %Inh (PDGFRA) [%] | %Inh (PDGFRB) [%] | %Inh (PDPK1) [%] | %Inh (PFTAIRE2) [%] | %Inh (PFTK1) [%] | %Inh (PHKG1) [%] | %Inh (PHKG2) [%] | %Inh (PIK3C2B) [%]
Cn1cc(-c2[nH]c3cc(NC(=O)[C@H](N)C4CCCCC4)cc4c3c2C=NNC4=O)cn1 | 0 | 0 | 99.7 | 100 | 75 | 5 | 5 | 65 | 23 | 49
O=C(Nc1n[nH]c2cc(-c3ccoc3)ccc12)C1CC1 [SB-738481] | 51 | 22 | 62 | 90 | 0 | 21 | 29 | 0 | 0 | 7
CC(C)(C)c1ccc2nccc(Nc3cccc(O)c3)c2c1 [GW856795] | 0 | 0 | 81 | 1 | 96.3 | 0 | 0 | 0 | 9 | 38
Cc1ccc(C(=O)N2CC[C@@H](O)C2)cc1-n1c(C)cc(OCc2ccc(F)cc2F)c(Br)c1=O | 0 | 7 | 4 | 77 | 30 | 2 | 12 | 0 | 0 | 0
O=C(Nc1cccc(Oc2ccc3nc(NC(=O)C4CC4)cn3n2)c1)c1ccccc1C(F)(F)F | 0 | 6 | 99.7 | 100 | 0 | 7 | 0 | 18 | 6 | 0
C[C@@H]1CC[C@@H](C(=O)Nc2ccccc2)CN1c1cc(-c2ccc3c(N)n[nH]c3c2)nc(N)n1 [GSK2286062] | 13 | 10 | 0 | 23 | 64 | 7 | 29 | 0 | 21 | 0
Cn1cc(-c2ccc3c(c2)CCN3C(=O)Cc2cccc(F)c2)c2c(N)ncnc21 [GSK2603358] | 0 | 17 | 78 | 99.8 | 0 | 12 | 18 | 1 | 0 | 80
COc1ccc(-c2coc3ccc(-c4nnc(SCc5ccc(OC)c(C(F)(F)F)c5)o4)cc23)cc1 | 9 | 9 | 23 | 16 | 12 | 0 | 19 | 3 | 4 | 0
COc1cc(Nc2nccc(N3CCC(NC(=O)Nc4cccc(C(C)=O)c4)C3)n2)cc(OC)c1OC (stereo not shown) [GSK1379753] | 26 | 0 | 0 | 77 | 0 | 0 | 23 | 0 | 2 | 0
NCCCC(NC(=O)c1cc(Br)c(-c2ccnc3[nH]ccc23)s1)c1ccccc1.O=C(O)C(F)(F)F.O=C(O)C(F)(F)F (stereo not shown) [GSK1287544] | 0 | 0 | 0 | 28 | 14 | 25 | 0 | 0 | 0 | 0
Fc1ccc(-c2ncn(C3CCNCC3)c2-c2ccnc(Oc3ccc(-c4ccccc4)cc3)n2)cc1 [SB-245391] | 1 | 2 | 23 | 12 | 21 | 13 | 9 | 0 | 0 | 27
O=C(Nc1cccc(-c2nn3ncccc3c2-c2ccnc(Nc3ccccc3)n2)c1)c1c(F)cccc1F [GSK198271] | 0 | 17 | 65 | 100 | 0 | 23 | 0 | 0 | 0 | 0
Cc1cccc(NC(=O)Nc2ccc(Oc3ncnc4ccn(C)c34)cc2)c1 | 0 | 0 | 99.7 | 100 | 0 | 0 | 0 | 0 | 0 | 0
CCS(=O)(=O)c1ccc(OC)c(Nc2nccc(-c3c(-c4cccc(NC(=O)c5c(F)cccc5F)c4)nn4ncccc34)n2)c1 [GSK326180] | 0 | 18 | 0 | 40 | 0 | 27 | 17 | 1 | 0 | 0
COc1ccc(Nc2nccc(N3CCC(NC(=O)Nc4cccc(OC)c4)C3)n2)cc1 (stereo not shown) [GSK1379742] | 0 | 21 | 0 | 23 | 15 | 10 | 2 | 17 | 0 | 13
